Data taken from the supplement of paper PMC8387472.

Experiments:
Assay in all cases: fraction of edited reads among all mapped reads; higher = more Cas9 editing
Details in all cases: mESC; 2uM; 72 h treatment, harvest day 5
[1] = compound: CC(=O)O/N=C1\C(=O)N(Cc2cc(Cl)ccc2Cl)c2ccc(Cl)cc21
[2] = compound: CC(C)(C#N)c1ccc(N2C(=O)OCc3cnc4ccc(-c5cnc6ccccc6c5)cc4c32)cc1
[3] = compound: CCCCOc1c(C(=O)c2c(F)cc(C)cc2F)c[nH]c2nncc1-2
[4] = compound: CCN1CCN(CC(=O)Nc2ccc(-c3cccc4c(=O)cc(N5CCOCC5)oc34)c3sc4ccccc4c23)CC1
[5] = compound: CCc1c2c(nc3ccc(OC(=O)N4CCC(N5CCCCC5)CC4)cc13)-c1cc3c(c(=O)n1C2)COC(=O)[C@]3(O)CC [Irinotecan HCl Trihydrate]
[6] = compound: CCn1c(=O)c(-c2ccc(Cl)cc2Cl)cc2cnc(Nc3ccc(N4CCNCC4)c(F)c3)nc21
[7] = compound: CNc1ccc([N+](=O)[O-])c(Nc2ccc3[nH]ncc3c2)n1
Rifapentine = compound: CO[C@H]1/C=C/O[C@@]2(C)Oc3c(C)c(O)c4c(O)c(c(/C=N/N5CCN(C6CCCC6)CC5)c(O)c4c3C2=O)NC(=O)/C(C)=C\C=C\[C@H](C)[C@H](O)[C@@H](C)[C@@H](O)[C@@H](C)[C@H](OC(C)=O)[C@@H]1C [Rifapentine]
[8] = compound: COc1ccccc1-c1cc(Nc2cccc(CS(N)(=O)=O)c2)ncn1
[9] = compound: C[C@@H]1CN(CC(=O)Nc2ccc3c(c2)Cc2cccc(-c4cc(=O)cc(N5CCOCC5)o4)c2S3)C[C@H](C)O1

“19.0 (DMSO control at this site: 1-bp insertion 0.121, MH deletion 0.101, edited 0.057) TCTGCAGGGGTCGGAACCCGGGGGCTAGGGCTATCCCGGGGGCTAGGGCTATTAGCGAACC” was tested, and the “fraction of edited reads among all mapped reads” value (shortened to “fraction”) [1] was 0.0656, the “fraction” value [2] was 0.0719 and the “fraction” value [3] was 0.0679. For the same target, the “fraction” value [4] was 0.0342, the “fraction” value [5] was 0.0806 and the “fraction” value [6] was 0.0564. The “fraction” value [7] was 0.0687, the “fraction” value (Rifapentine) was 0.0905 and the “fraction” value [8] was 0.087. For the same target, the “fraction” value [9] was 0.0476.
With “43.0 (DMSO control at this site: 1-bp insertion 0.134, MH deletion 0.714, edited 0.104) AGTTTAACTTACTCCGGCCAAAAAAGAACTGCACCTCTGGAGCGGGTTAGTGGTGGTGGTA” the “fraction” value [1] was 0.15, the “fraction” value [2] was 0.143 and the “fraction” value [3] was 0.151. The “fraction” value [4] was 0.0617, the “fraction” value [5] was 0.184 and the “fraction” value [6] was 0.119. For the same target, the “fraction” value [7] was 0.164, the “fraction” value (Rifapentine) was 0.218 and the “fraction” value [9] was 0.0771.
In the case of “3.0 (DMSO control at this site: 1-bp insertion 0.109, MH deletion 0.149, edited 0.09) TGCTAGCGCCCCCACAAAGCGGACCAGCCAGCACTATAGGGAATAAGGCCAACTTGCACCC”, the “fraction” value [1] is reported as 0.101, the “fraction” value [2] is reported as 0.0887 and the “fraction” value [3] is reported as 0.115. The “fraction” value [4] was 0.0444, the “fraction” value [5] was 0.124 and the “fraction” value [6] was 0.099. The “fraction” value [7] was 0.103, the “fraction” value (Rifapentine) was 0.178 and the “fraction” value [8] was 0.123. For the same target, the “fraction” value [9] was 0.0619.
For “1.0 (DMSO control at this site: 1-bp insertion 0.521, MH deletion 0.323, edited 0.141) GTGTCACAGTGCACGAGTGACGGGATAATGTGCTGACAGGTAATTGATAGGCTTCCAACTT”, the “fraction” value [1] was 0.144, the “fraction” value [2] was 0.154 and the “fraction” value [3] was 0.163. For the same target, the “fraction” value [4] was 0.0521, the “fraction” value [5] was 0.194 and the “fraction” value [6] was 0.145. For the same target, the “fraction” value [7] was 0.207, the “fraction” value (Rifapentine) was 0.256 and the “fraction” value [8] was 0.203. For the same target, the “fraction” value [9] was 0.152.
“17.0 (DMSO control at this site: 1-bp insertion 0.112, MH deletion 0.348, edited 0.058) CCATAGCGCGATAAATATGACGGCTCATCCTGTATGACGGCTCATCCTGTATCAACTGTCC” was tested, and the “fraction” value [1] was 0.0666, the “fraction” value [2] was 0.0797 and the “fraction” value [3] was 0.0794. For the same target, the “fraction” value [4] was 0.0411, the “fraction” value [5] was 0.0882 and the “fraction” value [6] was 0.0594. The “fraction” value [7] was 0.0812, the “fraction” value (Rifapentine) was 0.115 and the “fraction” value [8] was 0.0964. The “fraction” value [9] was 0.0394.
For “42.0 (DMSO control at this site: 1-bp insertion 0.145, MH deletion 0.655, edited 0.132) GGGCTAAACCTATGAGCACAGTAGAACTAAGGGTGGGTGGTGTAGCTAAAGAACTTGACCA”, the “fraction” value [1] was 0.151, the “fraction” value [2] was 0.153 and the “fraction” value [3] was 0.161. For the same target, the “fraction” value [4] was 0.0618, the “fraction” value [5] was 0.191 and the “fraction” value [6] was 0.139. The “fraction” value [7] was 0.184, the “fraction” value (Rifapentine) was 0.27 and the “fraction” value [8] was 0.187. For the same target, the “fraction” value [9] was 0.0909.
“34.0 (DMSO control at this site: 1-bp insertion 0.184, MH deletion 0.385, edited 0.103) ATTATAGGACCCTGAGGGAGCAGAGATGTGGGAATGGGGGCCGAGCCAATTGTGATGTAAG” was tested, and the “fraction” value [1] was 0.119, the “fraction” value [2] was 0.107 and the “fraction” value [3] was 0.0942. For the same target, the “fraction” value [4] was 0.0488, the “fraction” value [5] was 0.159 and the “fraction” value [6] was 0.0937. For the same target, the “fraction” value [7] was 0.114, the “fraction” value (Rifapentine) was 0.157 and the “fraction” value [8] was 0.129. The “fraction” value [9] was 0.0719.
“15.0 GCGCCTCCAATGACCCAGTGGGATCCTACTCCATAATGGGATCCTGGGGATTCCTCGCTCC” was tested, and the “fraction” value [1] was 0.105, the “fraction” value [2] was 0.0725 and the “fraction” value (Rifapentine) was 0.107.
In the case of “47.0 (DMSO control at this site: 1-bp insertion 0.095, MH deletion 0.585, edited 0.118) GAGTGGTCCCGAGCCAGGAACTGTGTGTGTTGCAGGGGGGCAGTAACTCCCCAACTCCCTC”, the “fraction” value [1] is reported as 0.124, the “fraction” value [2] is reported as 0.13 and the “fraction” value [3] is reported as 0.135. For the same target, the “fraction” value [4] was 0.0496, the “fraction” value [5] was 0.156 and the “fraction” value [6] was 0.121. For the same target, the “fraction” value [7] was 0.151, the “fraction” value (Rifapentine) was 0.198 and the “fraction” value [8] was 0.151. For the same target, the “fraction” value [9] was 0.0862.
With “22.0 (DMSO control at this site: 1-bp insertion 0.573, MH deletion 0.229, edited 0.045) CTGATGGTTGAAGGATTTAGCCGGGGTCCTAGACGCCGGGGTCCTAGACGAAAGGGCCACG” the “fraction” value [1] was 0.0447, the “fraction” value [2] was 0.0542 and the “fraction” value [3] was 0.0455. The “fraction” value [4] was 0.0167, the “fraction” value [5] was 0.0664 and the “fraction” value [6] was 0.0371. The “fraction” value [7] was 0.0513, the “fraction” value (Rifapentine) was 0.0926 and the “fraction” value [8] was 0.0709. The “fraction” value [9] was 0.0389.
For “18.0 (DMSO control at this site: 1-bp insertion 0.114, MH deletion 0.789, edited 0.094) GCGCAAGTGCATAAGTTTTTCTTAAGGCGTGCCTTTAAGGCGTGCCTTTGTCGGTCCTGGA”, the “fraction” value [1] was 0.103, the “fraction” value [2] was 0.109 and the “fraction” value [3] was 0.105. The “fraction” value [4] was 0.064, the “fraction” value [5] was 0.111 and the “fraction” value [6] was 0.0889. The “fraction” value [7] was 0.116, the “fraction” value (Rifapentine) was 0.175 and the “fraction” value [8] was 0.122. For the same target, the “fraction” value [9] was 0.0564.
“5.0 (DMSO control at this site: 1-bp insertion 0.214, MH deletion 0.567, edited 0.105) CGCTGACCCGAGACCTACGCGAACCGAAATCGGCGACCGGTGCGCAAGCAGGGCTGGCGTC” was tested, and the “fraction” value [1] was 0.13, the “fraction” value [2] was 0.128 and the “fraction” value [3] was 0.133. The “fraction” value [4] was 0.0591, the “fraction” value [5] was 0.169 and the “fraction” value [6] was 0.13. The “fraction” value [7] was 0.145, the “fraction” value (Rifapentine) was 0.226 and the “fraction” value [8] was 0.163. The “fraction” value [9] was 0.085.
In the case of “26.0 (DMSO control at this site: 1-bp insertion 0.518, MH deletion 0.262, edited 0.026) AGGGCGCGCCCCACGCACTCTGCGGCAAGTCCCTCTGCGGCAAGTCCTCGGCCCGGAAGAC”, the “fraction” value [1] is reported as 0.0291, the “fraction” value [2] is reported as 0.0255 and the “fraction” value [3] is reported as 0.0319. For the same target, the “fraction” value [4] was 0.0118, the “fraction” value [5] was 0.0344 and the “fraction” value [6] was 0.0242. The “fraction” value [7] was 0.0263, the “fraction” value (Rifapentine) was 0.0398 and the “fraction” value [8] was 0.0351. The “fraction” value [9] was 0.0296.
With “38.0 (DMSO control at this site: 1-bp insertion 0.063, MH deletion 0.487, edited 0.17) GGGCTGGGTGCTAAAATGAGGAGCTCCAAGAAGACTGAGGTGAACCTGGAGGCCCCTGAGC” the “fraction” value [1] was 0.178, the “fraction” value [2] was 0.169 and the “fraction” value [3] was 0.188. For the same target, the “fraction” value [4] was 0.0737, the “fraction” value [5] was 0.243 and the “fraction” value [6] was 0.147. The “fraction” value [7] was 0.206, the “fraction” value (Rifapentine) was 0.26 and the “fraction” value [8] was 0.204. The “fraction” value [9] was 0.107.
With “8.0 GCATGCGTGTTTTGGGACAATGTAGTATACATTTGGGAGGCTCTCAGCTTTTCCCAATAAA” the “fraction” value [1] was 0.0233, the “fraction” value [2] was 0.0207 and the “fraction” value [3] was 0.0186.
With “30.0 (DMSO control at this site: 1-bp insertion 0.074, MH deletion 0.67, edited 0.142) GAGCTGGCATGAGTATTTGTGCCACATGGCTCCCACATGGCTCCACATGCAAGTTTGAAAC” the “fraction” value [1] was 0.142, the “fraction” value [2] was 0.149 and the “fraction” value [3] was 0.158. For the same target, the “fraction” value [4] was 0.066, the “fraction” value [5] was 0.204 and the “fraction” value [6] was 0.156. The “fraction” value [7] was 0.187, the “fraction” value (Rifapentine) was 0.224 and the “fraction” value [8] was 0.177. The “fraction” value [9] was 0.134.
For “2.0 (DMSO control at this site: 1-bp insertion 0.364, MH deletion 0.356, edited 0.125) GGTGCCCCCGAGACCTACGCGAACCGAAATCGATGTCCGGTGCGCAAGCAGGGCTGGCGTC”, the “fraction” value [1] was 0.141, the “fraction” value [2] was 0.129 and the “fraction” value [3] was 0.143. The “fraction” value [4] was 0.0564, the “fraction” value [5] was 0.191 and the “fraction” value [6] was 0.14. For the same target, the “fraction” value [7] was 0.176, the “fraction” value (Rifapentine) was 0.228 and the “fraction” value [8] was 0.172. The “fraction” value [9] was 0.121.
For “41.0 (DMSO control at this site: 1-bp insertion 0.022, MH deletion 0.754, edited 0.115) AAAGAGACAGCAGGTATGAATCCATCTTCCTGACCCTTGGGACCAGCCGGGGCAGTGAAGC”, the “fraction” value [1] was 0.135, the “fraction” value [2] was 0.15 and the “fraction” value [3] was 0.152. The “fraction” value [4] was 0.0542, the “fraction” value [5] was 0.19 and the “fraction” value [6] was 0.126. The “fraction” value [7] was 0.162, the “fraction” value (Rifapentine) was 0.23 and the “fraction” value [8] was 0.171. The “fraction” value [9] was 0.0671.
With “28.0 (DMSO control at this site: 1-bp insertion 0.035, MH deletion 0.77, edited 0.142) TGGTTCTTCCTTTGTAGAGAGTGTTCATCTGGGAATCTGGGACTTGGATGAGACAATCATT” the “fraction” value [1] was 0.171, the “fraction” value [2] was 0.174 and the “fraction” value [3] was 0.171. For the same target, the “fraction” value [4] was 0.0787, the “fraction” value [5] was 0.217 and the “fraction” value [6] was 0.16. The “fraction” value [7] was 0.181, the “fraction” value (Rifapentine) was 0.291 and the “fraction” value [8] was 0.196. The “fraction” value [9] was 0.0747.
